These results are taken from paper PMC5540273 (PLoS ONE, 2017).
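Note: KINOMEscan kinase panel screen.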

One assay relates to MAP4K5. As to conditions: concentration: 1 μM, replicates: in singlicate; n = 1.
With `O=C(Nc1cccc(-c2nn3ncccc3c2-c2ccnc(Nc3cccc(C(F)(F)F)c3)n2)c1)c1c(F)cccc1F` [GSK299495], the “%Inh” value stood at 48%. On the same count and under the same terms, the same measure for `O=C(c1ccc(-c2cc(-c3c[nH]nc3-c3ccccn3)ccn2)cc1)N1CCOCC1` [GW812171]: 0%; for `Cc1cccc(Cn2ccn3c(=O)cc(N4CCOCC4)nc23)c1` [GSK2297542]: 0%. In the case of `NS(=O)(=O)c1cccc(-c2ccc3ncc(N4CCOCC4)nc3c2)c1` [GSK1535721], the “%Inh” value was found to be 0%. For the compound `CCc1ccnc(/C=C/c2n[nH]c3cc(Sc4ccccc4C(=O)NC)ccc23)c1`, the “%Inh” value came out at 3%. `O=c1cc(N2CCOCC2)nc2n(Cc3cccc(C(F)(F)F)c3)ccn12` [GSK2297543]: the “%Inh” value came to 0%.

In the case of `COC(=O)Nc1nc2cc(Oc3ccc(NC(=O)Nc4cc(F)ccc4F)cc3)ccc2[nH]1.Cl` [GW701424], the “%Inh” value is on record as 0%. Consider `NS(=O)(=O)CCc1cccc(Nc2nccc(-c3c(-c4cccc(NC(=O)c5c(F)cccc5F)c4)nn4ccccc34)n2)c1` [GSK336735], for which the “%Inh” value is 95.8%.

Take `O=C(NCCNc1ccnc(Nc2ccc(F)cc2)n1)c1cc2ccccc2s1` [GSK1379874]: the “%Inh” value is 3%. Regarding `CC(C)(C)n1cnc2c(N)ncnc21` [SKF-97359], the “%Inh” value came out at 0%.

As for `COc1cc2c(cc1OC[C@@H](O)CO)ncc1c3ccc(C#N)cc3[nH]c21`, the “%Inh” value amounted to 3%.

In the case of `O=C(NCCNc1ccnc(Nc2ccc(F)cc2)n1)Nc1ccccc1F` [GSK1379880], the “%Inh” value was 0%. As to `Fc1ccc(-c2ncn(CCCN3CCOCC3)c2-c2ccccn2)cc1` [SB-211742], the “%Inh” value was 0%. Same read-out and setting: the same measure for `O=C(Nc1n[nH]c2cc(-c3cccc(F)c3)ccc12)C1CC1` [SB-735464]: 6%; for `Cc1nnc(-c2ccc(C)c(-c3ccc(C(=O)Nc4ccc(NS(C)(=O)=O)cc4)cc3)c2)o1` [GW702865]: 0%; for `CNc1ncnc2[nH]ncc12` [SKF-18355]: 0%.

As for `Cc1cccc(-c2nc(-c3ccc(S(C)(=O)=O)cc3)sc2-c2ccncc2)c1`, the “%Inh” value is on record as 0%. On the same count and under the same terms, the same measure for `Nc1nc(-c2ccc3c(N)n[nH]c3c2)cc(N2CCCC2)n1` [GSK2227430]: 0%; for `Fc1ccc(-c2ncn(CCCN3CCOCC3)c2-c2cccnc2)cc1` [SB-211743]: 4%. As to `[2H]C([2H])(c1cccc(C(F)(F)F)c1C)n1ccn2c(=O)nc(N3CCOCC3)cc12` [GSK2336394], the “%Inh” value was determined as 0%. In the case of `c1ccc(-c2cc(-c3c[nH]nc3-c3ccccn3)ccn2)cc1` [GW576604], the “%Inh” value is 0%. Same read-out and setting: then `CCc1nc(-c2cccc(C)c2)c(-c2ccnc(NCc3ccccc3)c2)s1`, with 0%; and `Cn1ccc2ncnc(Oc3ccc(NC(=O)Nc4ccncc4)c(Cl)c3)c21`, with 0%.

As to `COCCNC(=O)c1ccc(-c2cc(C(=O)NC3CC3)cc(F)c2C)cc1` [GW868318], the “%Inh” value came to 6%. With `O=C1NC(=O)C(N2CCc3ccccc32)=C1c1cccc(Cl)c1` [SB-408010], the “%Inh” value is listed as 0%. The same measure, in the same setting: the same measure for `CN(C1=C(c2ccccc2)C(=O)NC1=O)c1ccccc1` [SB-334860]: 9%; for `NCC(NC(=O)c1cc(-c2cn[nH]c2)c(-c2ccnc3[nH]ccc23)s1)c1ccccc1.O=C(O)C(F)(F)F.O=C(O)C(F)(F)F` (stereo not drawn) [GSK1325775]: 25%. Regarding `COc1ccc(Nc2nccc(N3CCC(NC(=O)Nc4cccc(C(C)=O)c4)C3)n2)cc1` (stereo not drawn) [GSK1379731], the “%Inh” value turned out to be 0%. Still for that read-out and setting: then `Cn1cc(-c2ccc3c(c2)CCN3C(=O)Cc2ccccc2Cl)c2c(N)ncnc21` [GSK2608885], with 96.3%. As to `O=c1cc(N2CCOCC2)nc2n(Cc3cccc(F)c3)ccn12` [GSK2297430], the “%Inh” value came out at 4%. Still for that read-out and setting: the same measure for `CN(C(=O)c1ccc(-c2cc(-c3c[nH]nc3-c3ccccn3)ccn2)cc1)C1CCOCC1` [GW810083]: 0%; for `CC(=O)Nc1ccc(COc2ccc(Nc3ccnc4cc(-c5ccccn5)ccc34)cc2)cc1.Cl` [GW440148]: 0%.

On to `NS(=O)(=O)c1cccc(-c2ccc3nccc(-c4cccc(S(N)(=O)=O)c4)c3c2)c1` [GW867253], for which the “%Inh” value came out at 0%. The same measure, in the same setting: the same measure for `N#Cc1c(N2CCOCC2)sc(-c2ccn[nH]2)c1-c1ccc(Cl)cc1`: 0%.

The next assay has as its system MAPKAPK2. As to conditions: concentration: 1 μM, replicates: in singlicate; n = 1.
Consider `O=C(Nc1cccc(-c2nn3ncccc3c2-c2ccnc(Nc3cccc(C(F)(F)F)c3)n2)c1)c1c(F)cccc1F` [GSK299495], for which the “%Inh” value came out at 35%. For `O=C(c1ccc(-c2cc(-c3c[nH]nc3-c3ccccn3)ccn2)cc1)N1CCOCC1` [GW812171], the “%Inh” value came out at 0%. The same measure, in the same setting: then `Cc1cccc(Cn2ccn3c(=O)cc(N4CCOCC4)nc23)c1` [GSK2297542], with 14%; and `NS(=O)(=O)c1cccc(-c2ccc3ncc(N4CCOCC4)nc3c2)c1` [GSK1535721], with 7%; and `CCc1ccnc(/C=C/c2n[nH]c3cc(Sc4ccccc4C(=O)NC)ccc23)c1`, with 0%. The same measure, in the same setting: the same measure for `O=c1cc(N2CCOCC2)nc2n(Cc3cccc(C(F)(F)F)c3)ccn12` [GSK2297543]: 0%; for `COC(=O)Nc1nc2cc(Oc3ccc(NC(=O)Nc4cc(F)ccc4F)cc3)ccc2[nH]1.Cl` [GW701424]: 13%; for `NS(=O)(=O)CCc1cccc(Nc2nccc(-c3c(-c4cccc(NC(=O)c5c(F)cccc5F)c4)nn4ccccc34)n2)c1` [GSK336735]: 23%. On to `O=C(NCCNc1ccnc(Nc2ccc(F)cc2)n1)c1cc2ccccc2s1` [GSK1379874], for which the “%Inh” value is 0%. Still for that read-out and setting: the same measure for `CC(C)(C)n1cnc2c(N)ncnc21` [SKF-97359]: 0%; for `COc1cc2c(cc1OC[C@@H](O)CO)ncc1c3ccc(C#N)cc3[nH]c21`: 0%; for `O=C(NCCNc1ccnc(Nc2ccc(F)cc2)n1)Nc1ccccc1F` [GSK1379880]: 12%. With `Fc1ccc(-c2ncn(CCCN3CCOCC3)c2-c2ccccn2)cc1` [SB-211742], the “%Inh” value is 0%. Take `O=C(Nc1n[nH]c2cc(-c3cccc(F)c3)ccc12)C1CC1` [SB-735464]: the “%Inh” value was 0%. On to `Cc1nnc(-c2ccc(C)c(-c3ccc(C(=O)Nc4ccc(NS(C)(=O)=O)cc4)cc3)c2)o1` [GW702865], for which the “%Inh” value is recorded as 11%. With `CNc1ncnc2[nH]ncc12` [SKF-18355], the “%Inh” value turned out to be 0%. On to `Cc1cccc(-c2nc(-c3ccc(S(C)(=O)=O)cc3)sc2-c2ccncc2)c1`, for which the “%Inh” value worked out at 1%. With `Nc1nc(-c2ccc3c(N)n[nH]c3c2)cc(N2CCCC2)n1` [GSK2227430], the “%Inh” value is given as 0%. On the same count and under the same terms, the same measure for `Fc1ccc(-c2ncn(CCCN3CCOCC3)c2-c2cccnc2)cc1` [SB-211743]: 0%. `[2H]C([2H])(c1cccc(C(F)(F)F)c1C)n1ccn2c(=O)nc(N3CCOCC3)cc12` [GSK2336394]: the “%Inh” value was 22%. Take `c1ccc(-c2cc(-c3c[nH]nc3-c3ccccn3)ccn2)cc1` [GW576604]: the “%Inh” value is recorded as 6%. Regarding `CCc1nc(-c2cccc(C)c2)c(-c2ccnc(NCc3ccccc3)c2)s1`, the “%Inh” value turned out to be 0%. On to `Cn1ccc2ncnc(Oc3ccc(NC(=O)Nc4ccncc4)c(Cl)c3)c21`, for which the “%Inh” value is recorded as 0%. With `COCCNC(=O)c1ccc(-c2cc(C(=O)NC3CC3)cc(F)c2C)cc1` [GW868318], the “%Inh” value turned out to be 8%. Consider `O=C1NC(=O)C(N2CCc3ccccc32)=C1c1cccc(Cl)c1` [SB-408010], for which the “%Inh” value worked out at 3%. As for `CN(C1=C(c2ccccc2)C(=O)NC1=O)c1ccccc1` [SB-334860], the “%Inh” value stood at 8%. With `NCC(NC(=O)c1cc(-c2cn[nH]c2)c(-c2ccnc3[nH]ccc23)s1)c1ccccc1.O=C(O)C(F)(F)F.O=C(O)C(F)(F)F` (stereo not drawn) [GSK1325775], the “%Inh” value was 0%. With `COc1ccc(Nc2nccc(N3CCC(NC(=O)Nc4cccc(C(C)=O)c4)C3)n2)cc1` (stereo not drawn) [GSK1379731], the “%Inh” value is 0%.

`Cn1cc(-c2ccc3c(c2)CCN3C(=O)Cc2ccccc2Cl)c2c(N)ncnc21` [GSK2608885]: the “%Inh” value was 0%.

For `O=c1cc(N2CCOCC2)nc2n(Cc3cccc(F)c3)ccn12` [GSK2297430], the “%Inh” value is recorded as 12%. Turning to `CN(C(=O)c1ccc(-c2cc(-c3c[nH]nc3-c3ccccn3)ccn2)cc1)C1CCOCC1` [GW810083], the “%Inh” value stood at 0%.

`NCCNS(=O)(=O)c1ccc(-c2ccnc3[nH]ccc23)cc1` [GSK977617]: the “%Inh” value was 0%. For the compound `CC(=O)Nc1ccc(COc2ccc(Nc3ccnc4cc(-c5ccccn5)ccc34)cc2)cc1.Cl` [GW440148], the “%Inh” value worked out at 0%. With `NS(=O)(=O)c1cccc(-c2ccc3nccc(-c4cccc(S(N)(=O)=O)c4)c3c2)c1` [GW867253], the “%Inh” value was 0%. For `N#Cc1c(N2CCOCC2)sc(-c2ccn[nH]2)c1-c1ccc(Cl)cc1`, the “%Inh” value was found to be 0%.
